The panel holds about 79,000 compounds, 15% with a hit somewhere; the sample as a whole holds those more often. Unmarked numbers belong to inactive results. Activity calls are given as the source filed them. Cut-off read from the data, not from the text of the source: active = growth inhibition above about 70%; inactive = the rest.
Key:
[1] = NCI Yeast Anticancer Drug Screen. Data for the rad50 strain (AID 155);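 note: 0% = growth of vehicle-only cultures of the same strain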; details: S. cerevisiae rad50 strain growth inhibition; at 50.0 µM; hits give high values
In short: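 Growth of the mutant yeast was measured after compound exposure and referenced to vehicle-treated cultures.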

[2] = NCI Yeast Anticancer Drug Screen. Data for the mec2-1 strain (AID 157); details: S. cerevisiae mec2-1 strain, at 50.0 µM, hits give high values
In short: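 Yeast mec2-1 mutant treated with compound. Readout: growth inhibition vs vehicle controls.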

[3] = NCI Yeast Anticancer Drug Screen. Data for the sgs1 mgt1 strain (AID 161);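 note: 0% = growth of cultures given vehicle only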; details: S. cerevisiae sgs1 mgt1 strain, at 50.0 µM, hits give high values
In short: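 Test agents were incubated with a DNA-repair-mutant yeast strain. Growth was then read and compared against vehicle-treated controls.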

[4] = NCI Yeast Anticancer Drug Screen. Data for the cln2 rad14 strain (AID 165);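 note: 0% = growth equal to vehicle treated cultures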; details: S. cerevisiae cln2 rad14 strain, at 50.0 µM, hits give high values
In short: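 cln2 rad14 yeast strain; compound exposure; growth inhibition read vs vehicle controls.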

[5] = NCI Yeast Anticancer Drug Screen. Data for the bub3 strain (AID 167); details: S. cerevisiae bub3 mutant strain, at 50.0 µM, hits give high values
In short: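 Whole-cell yeast assay. The mutant strain was incubated with compounds, and growth inhibition was determined by comparison with vehicle-treated cells.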

[6] = NCI Yeast Anticancer Drug Screen. Data for the mlh1 rad18 strain (AID 175); details: S. cerevisiae mlh1 rad18 strain growth inhibition; at 50.0 µM; hits give high values
In short: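 Yeast w/ defined DNA-repair lesions; compound exposure; growth vs vehicle controls → % inhibition.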

Structure (SMILES) | growth inhibition [1] | growth inhibition [2] [%] | growth inhibition [3] | growth inhibition [4] [%] | growth inhibition [5] | growth inhibition [6]
COC(=O)C1(Br)c2ccccc2-c2ccccc21 | -3.15% | 17.7 | 0.45% | -22.4 | 8.5% | -9.3%
O=C1CCCN(Cc2ccccc2)C1 | -4.2% | -25.2 | 0.35% | 1.2 | -0.4% | 9.45%
COc1ccc2c(c1)N=C(NNC1=Nc3cc(OC)ccc3SC1)CS2 | -9.1% | 3.15 | 14.4% | -14.9 | -4.7% | 3.9%
Clc1ccc(Cl)c(Nc2ccnc(SCc3ccccc3)n2)c1 | 42.1% | 25.9 | -27.5% | 14.4 | -7% | 24.9%
C/C(=N\Nc1cc(C)nc2cc3c(cc12)OCO3)c1cn(C)n(-c2ccccc2)c1=O | 19.9% | 54.5 | 21.6% | 34.9 | 12.4% | 39.1%
Cc1nnc2n1N=C(c1ccc(O)c(O)c1O)CS2 | 2.9% | -3.15 | -4.7% | 7.4 | 1.75% | -6.1%
COc1ccc(/C=N/NC(=O)c2ccccc2NC(=O)c2ccccc2Cl)cc1 | 17.4% | -25.1 | 29.1% | -13.7 | 7.25% | 24.7%
O=C1C(Br)=CC(Br)=C/C1=N/Br | 70.6% (active) | 61.5 | 85.2% (active) | 61.1 | 70% (active) | 78.5% (active)
c1ccc2c(c1)CC1c3ccccc3CC21 (stereo not drawn) | -1.2% | -7 | -1.95% | -28.4 | 0.75% | -2.35%
O=C(c1ccccc1)C1C(/C=C/c2ccccc2)C(C(=O)c2ccccc2)C1/C=C/c1ccccc1 (stereo not drawn) | 41.2% | -7.1 | 11.8% | 0.4 | -4.5% | 3.25%
CC1(C)OC(=O)CC2(C)OC12 (stereo not drawn) | -8% | -52.3 | -11.2% | -16.4 | -5.9% | -19.2%
COc1cc2cc(OC)c3cc4c(cc3c2c(OC)c1OC)OCO4 | 12.2% | 11.1 | 19.2% | 7.3 | 6.6% | 5.65%
COc1ccc(/C=N/NC(=O)O)cc1 | 4.55% | -5.35 | -24% | -12.3 | -32.5% | -18.4%
Cc1ccc(C=C(C(=O)O)C(=O)O)o1 | -21.3% | -29.4 | -17.6% | -8.05 | -13.4% | -56.2%
CC(C)CN(CC(C)C)C(=S)[S-].CC(C)CN(CC(C)C)C(=S)[S-].[Zn] | 54.5% | 12.7 | 55% | 21.4 | 4.65% | 32.4%
O=C(OCC(Cl)(Cl)Cl)N1[C@@H]2C=C[C@@H](N1C(=O)OCC(Cl)(Cl)Cl)[C@@]13CCCCC21O3 (stereo partly drawn) | -55.7% | 5.15 | 0.45% | 1.8 | -4.95% | 1.65%
CCOC(=O)C(=O)/C(=C/N1CCNC1=S)C(=O)OCC | -28.6% | -9.05 | -26.8% | 32.4 | -4.35% | -25.9%
COCC(=O)c1ccccc1 | 14.3% | 1.7 | 5.3% | 6 | -0.65% | 32.9%
Cc1cccc(-n2cnc3c(N(CCO)CCO)ncnc32)c1 | 6.55% | 2.6 | -10.1% | -4.5 | 2.25% | -4.3%

Structure (SMILES) | growth inhibition [1] | growth inhibition [2] [%] | growth inhibition [3] | growth inhibition [4] [%] | growth inhibition [5] | growth inhibition [6]
C[C@]12CC=CC(=O)[C@@]1(C)CCC(=O)C2 | 3.45% | 0.95 | -9.05% | -25.4 | -4.7% | 8.1%
Cc1cccnc1Br | -25.2% | -9.85 | -5.05% | -29.6 | -5.65% | -26.1%
CC(C)(C#N)C(C)(C)c1cnc2ccccc2c1 | 15.2% | -7.15 | -9.4% | -52.5 | -2.25% | -12.4%
COc1cc(C(=O)O)c(O)c(OC)c1OC | 0.2% | 0.9 | -8.4% | -36.1 | -13% | 3.4%
Cc1ccc(S(=O)(=O)N(C)c2cc(Cl)c(I)cc2Cl)cc1 | 38.9% | -5.05 | 8.9% | 0.25 | 25.1% | 5.2%
C[C@]12CC[C@H](OC3CCCCO3)CC1=CC[C@@H]1C2CC[C@]2(C)/C(=N/OCCC#N)CCC12 (stereo partly drawn) | 16.9% | 15.2 | -3.85% | -49.4 | 3.3% | 28.1%
Cc1cc(=O)c2c(C)nn(-c3ccccc3)c2[nH]1 | -16.3% | -36.2 | 10.3% | -9.15 | 2.4% | -1.85%
CC1(C)OCC2OC=CC(=O)C2O1 (stereo not drawn) | -8.65% | -2.65 | -0.4% | 5.15 | -14.1% | -68.5%
CC(C)(C)NC(NC(C)(C)C)=C(C(Cl)=C(Cl)Cl)[N+](=O)[O-] | -2.1% | -9.55 | -6.15% | 7.8 | 12.7% | -0.75%
CC1CC(C[N+](=O)[O-])CC2(C1)OCCO2 (stereo not drawn) | -1.5% | -25.3 | -28.6% | 5.1 | -28.8% | -5.15%
O=C(O)CC(C(=O)O)C1c2ccccc2-c2ccccc21 (stereo not drawn) | -0.1% | -27.2 | -40.4% | -17.2 | -49.2% | 3.6%
NCC(NC(=O)OCc1ccccc1)C(=O)O (stereo not drawn) | 3.2% | 12.4 | 3.3% | 19.1 | 5.7% | 32.1%
CN(C)C(=O)CCCCC(=O)N(C)C | 16.5% | -5.2 | 1.45% | -14.7 | 5.65% | -22.2%
CCCCCCCCCCCCSC1=CC(=O)C(SCCCCCCCCCCCC)=CC1=O | -15.8% | -6.55 | -5.6% | -13.2 | -4.5% | -34.1%
O=C1CSC(/C(=C\c2ccc(Cl)cc2)c2nc3ccccc3[nH]2)=N1 | 11.3% | 11.2 | -4.15% | 11.7 | 12.2% | 4.3%
C=C(C)C(=O)OCCOCCOCCOC(=O)C(=C)C | 8.4% | -19.2 | -9.75% | 3 | -7.7% | 4.5%
C[Si](C)(Cl)c1ccccc1 | -47.6% | -27.4 | -11.7% | 17.4 | -23.6% | -18.4%
COc1ccc(C(O)S(=O)(=O)O)cc1 (stereo not drawn) | -1.1% | -13.9 | -9.9% | -6.75 | -22.1% | 1.2%
Cc1ccc(NC(=O)C(=O)C(C2C(C)CC(=O)C2CC(=O)O)[N+](=O)[O-])cc1 (stereo not drawn) | 23.6% | 11.7 | 12.2% | 17.7 | 13.7% | 30.6%

Source: PubChem BioAssay (NCI)
